# Results filed as inconclusive are left out. Activity calls are given as the source filed them. The calls were made as follows: active = hit-call score of the fitted dose curve at least 0.9, where 1 is the maximum; inconclusive = response in the unintended direction; inactive = score below 0.9.
# Biological target: human Retinoic Acid Receptor gamma (RARg) Agonism, RARG (gene 5916) (UniProt P13631)
# Assay: ERF_TW_NR_COA_hRARG: Eurofins (ERF) Nuclear Receptor (NR) Functional Coactivator Assay for human Retinoic Acid Receptor gamma (RARg) Agonism
# Procedure: ERF_TW_NR_COA_hRARG is a biochemical, single-readout assay that uses extracted gene-proteins in a cell-free assay. Measurements were taken 16 hours after chemical dosing in a 96-well plate. […] It is designed to measure FRET using a type of binding reporter as detected by fluorescence intensity of AM580 with fluorimetry technology.Data from the assay component ERF_TW_NR_COA_hRARG was analyzed at the assay endpoint, ERF_TW_NR_COA_hRARG, in the positive analysis fitting direction relative to DMSO as the negative control and baseline of activity. Using a type of binding reporter, gain-of-signal activity can be used to understand changes in binding as they relate to gene RARG. To generalize the intended target to other relatable targets, this assay endpoint is annotated to the nuclear receptor intended target family, where the subfamily is non-steroidal.
# Human recombinant retinoic acid receptor […] (RARgamma) receptors expressed in bacteria are used. Test compound and/or vehicle is incubated with the 25 nM receptors and binding buffer in modified Tris-HCl buffer pH 7.4 for 16 hours at 4C. Determination of the amount of complex formed is read spectrofluorimetrically (excitation:337 nm, emission:620/665 nm). Test compound-induced increase in fluorescence by 50 percent or more (>/= 50%) relative to the 0.3 uM AM580 response indicates possible RARgamma receptor agonist activity. […]
# Sequence of human Retinoic Acid Receptor gamma (RARg) Agonism, RARG (gene 5916) (P13631 whole entry, looked up): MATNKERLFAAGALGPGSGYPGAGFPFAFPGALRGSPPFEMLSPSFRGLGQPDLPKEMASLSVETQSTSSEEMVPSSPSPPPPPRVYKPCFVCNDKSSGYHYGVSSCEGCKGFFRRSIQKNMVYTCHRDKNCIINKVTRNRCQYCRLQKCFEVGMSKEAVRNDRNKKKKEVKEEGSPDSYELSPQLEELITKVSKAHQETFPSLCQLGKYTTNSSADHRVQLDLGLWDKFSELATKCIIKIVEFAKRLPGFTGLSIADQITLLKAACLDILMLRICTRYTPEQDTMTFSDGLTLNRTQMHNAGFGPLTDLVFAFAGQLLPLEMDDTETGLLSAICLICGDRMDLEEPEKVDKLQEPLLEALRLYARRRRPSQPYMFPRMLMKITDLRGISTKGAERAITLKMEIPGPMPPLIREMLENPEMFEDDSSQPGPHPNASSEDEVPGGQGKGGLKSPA
compound,measurement,value
C[C@H]1C[C@@H]2[C@H]([C@@H](O)C[C@@]3(C)[C@H]2CC[C@]3(O)C(=O)CO)[C@@]2(C)C=CC(=O)C=C12,outcome,inactive

# — PubChem BioAssay AID2284383 (EPA ToxCast)
